From ChEMBL document CHEMBL4808148, “HDAC6 screening dataset using tau-based substrate in an enzymatic assay yields selective inhibitors and activators” (2021)
Out of some 5,600 compounds screened, about 390 (7%) showed an effect of 50% or more. This excerpt belongs to a sample that is enriched for strong results. Non-standard residues stand in square brackets, D forms with d. Residues, ends and D or L forms follow the SMILES beside them. dPhe(4-Cl) = N[C@H](Cc1ccc(Cl)cc1)C(=O)O; d2Nal = N[C@H](Cc1ccc2ccccc2c1)C(=O)O; dCit = NC(=O)NCCC[C@@H](N)C(=O)O; d3Pal = N[C@H](Cc1cccnc1)C(=O)O

Target: T1, Protein deacetylase HDAC6 (Homo sapiens) (UniProt Q9UBN7)
T1 sequence (whole entry): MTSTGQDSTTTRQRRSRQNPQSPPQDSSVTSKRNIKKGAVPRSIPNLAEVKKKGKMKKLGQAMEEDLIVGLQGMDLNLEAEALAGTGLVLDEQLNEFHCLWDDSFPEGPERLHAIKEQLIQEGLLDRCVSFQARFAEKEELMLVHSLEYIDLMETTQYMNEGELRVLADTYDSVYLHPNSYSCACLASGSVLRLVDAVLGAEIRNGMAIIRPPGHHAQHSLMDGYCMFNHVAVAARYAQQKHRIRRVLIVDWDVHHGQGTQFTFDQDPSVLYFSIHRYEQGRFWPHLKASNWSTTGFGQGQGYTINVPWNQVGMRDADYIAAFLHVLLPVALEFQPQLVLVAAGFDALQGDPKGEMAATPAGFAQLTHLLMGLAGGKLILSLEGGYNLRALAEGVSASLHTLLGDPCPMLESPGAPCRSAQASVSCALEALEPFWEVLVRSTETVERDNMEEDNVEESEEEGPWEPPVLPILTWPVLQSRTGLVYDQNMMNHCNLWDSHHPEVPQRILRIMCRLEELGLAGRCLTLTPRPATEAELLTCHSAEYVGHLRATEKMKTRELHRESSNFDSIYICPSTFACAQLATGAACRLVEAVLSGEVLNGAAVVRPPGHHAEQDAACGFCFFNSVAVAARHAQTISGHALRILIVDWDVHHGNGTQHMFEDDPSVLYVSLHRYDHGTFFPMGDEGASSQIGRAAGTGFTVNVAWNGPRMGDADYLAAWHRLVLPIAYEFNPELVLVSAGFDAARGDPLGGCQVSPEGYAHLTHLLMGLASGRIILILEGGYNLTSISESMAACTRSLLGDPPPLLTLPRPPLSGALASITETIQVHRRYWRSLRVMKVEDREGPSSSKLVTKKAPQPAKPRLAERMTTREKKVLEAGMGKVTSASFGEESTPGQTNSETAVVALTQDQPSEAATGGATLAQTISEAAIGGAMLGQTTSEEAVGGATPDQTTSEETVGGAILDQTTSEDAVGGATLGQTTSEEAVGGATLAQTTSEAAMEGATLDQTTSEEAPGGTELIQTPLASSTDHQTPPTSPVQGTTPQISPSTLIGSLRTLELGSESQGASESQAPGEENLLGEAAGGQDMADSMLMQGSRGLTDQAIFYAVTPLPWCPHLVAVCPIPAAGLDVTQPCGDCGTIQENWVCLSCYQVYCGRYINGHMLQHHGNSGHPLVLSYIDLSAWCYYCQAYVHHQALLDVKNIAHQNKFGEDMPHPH
Details: at 10 µM

SMILES	inhibition [%]
CC(C)N(CCC(=O)c1ccc2ccccc2c1)Cc1ccccc1	59.8
O=C(C1CC1)N1CC[C@@H](Cc2n[nH]c(=O)n2-c2ccc(-c3ccc4occc4c3)cc2)C1	39.2
Cc1c(C2CCN(CCc3ccccc3)CC2)noc1-c1ccc(Cl)cc1	5.51
CCOC(=O)c1ccc(OCCC2CCN(c3ccc(C)nn3)CC2)cc1	19.2
CC(C)C(=O)OC[C@@]1(N=[N+]=[N-])O[C@@H](n2ccc(N)nc2=O)[C@H](OC(=O)C(C)C)[C@@H]1OC(=O)C(C)C	10.6
c1ccc(N2CCN(CCCOc3ccc4c(c3)OCO4)CC2)cc1	8.38
Clc1cc(Cl)c(OCC#CI)cc1Cl	4.74
COc1ccc(-c2sc(NC(=O)C(C)(C)C)nc2C)cc1S(=O)(=O)Nc1ccc(O)cc1	-1.39
O=C(O)c1ccccn1	12.2
C/N=c1/nc(-c2ccccc2)n(-c2ccccc2)s1	83.4
CN(C)CCCN1c2ccccc2Sc2ccc(Cl)cc21	59.7
Nc1nc(OCC2CCCCC2)c2nc[nH]c2n1	33.5
N[C@H]1CCN(O)C1=O	-4.15
CN(C)CCCN1c2ccccc2CCc2ccc(Cl)cc21	7.48
COc1ccc(S(=O)(=O)N2c3ccc(Cl)cc3[C@](O)(c3ccccc3Cl)[C@@H]2C(=O)N2CCC[C@H]2C(N)=O)cc1OC	-7.22
N=C(N)NN=C1C=CC(=NNC(N)=S)C=C1	8.3
COc1ccccc1Oc1c(NS(=O)(=O)c2ccc(C(C)(C)C)cc2)nc(-c2ncccn2)nc1OCCO	22.5
CCCCC/C=C\C=C/CCCCCCCCC(=O)O	13.9
Cc1c(C(=O)NN2CCOCC2)nn(-c2ccc(Cl)cc2Cl)c1-c1ccc(I)cc1	0.27
NC(=O)NC1NC(=O)NC1=O (stereo not given)	1.79
Cc1n[nH]c(C)c1Cc1sc2c(c1C(=O)N1C[C@H](O)CO1)c(=O)n(C)c(=O)n2CC(C)C	39.2
COc1ccc2cc1Oc1cc3c(cc1OC)CC[N+](C)(C)[C@H]3Cc1ccc(cc1)Oc1c(OC)c(OC)cc3c1[C@@H](C2)[N+](C)(C)CC3	16.5
Clc1cccc(-n2nnnc2NCc2ccccc2Oc2ccccn2)c1Cl	0.62
Nc1ccc(-c2nc3ccc(-c4nc5ccc(N)cc5[nH]4)cc3[nH]2)cc1	61.9
CCc1cc(C(C)=O)c(O)cc1OCCCCCC(C)(C)c1nn[nH]n1	8.67

SMILES	inhibition [%]
Cc1cc(O)c2c(c1)C(=O)c1cccc(O)c1C2=O	82.4
COc1cnc(-n2cnc(C)n2)c2[nH]cc(C(=O)C(=O)N3CCN(C(=O)c4ccccc4)CC3)c12	12.8
O=c1n(CC2CO2)c(=O)n(CC2CO2)c(=O)n1CC1CO1 (stereo not given)	21.5
CS(=O)(=O)Nc1ccc([N+](=O)[O-])cc1Oc1ccccc1	1.72
N[C@@H]1CCCN(c2c(/C=C3\SC(=O)NC3=O)cccc2-c2ccccc2)C1	104
COc1ccc(C(=O)/C(Br)=C/C(=O)O)cc1	-2.93
CC[N+](CC)(CC)CCOc1ccc(/C=C/c2ccccc2)cc1	-4.16
O=[N+]([O-])c1cnc(Sc2nnc(O)n2-c2ccc3c(c2)OCCO3)s1	11.2
O=C(N/N=C/c1ccc([N+](=O)[O-])o1)c1ccc(O)cc1	18.8
Cc1ccc(NC(=O)c2ccc(CN3CCN(C)CC3)cc2)cc1Nc1nc(-c2cccnc2)cs1	89.4
O[C@@H]1[C@H](O)[C@@H](CCl)O[C@H]1n1cnc2c(NC3CC4CCC3C4)ncnc21 (mixture of isomers)	17.3
Oc1ccnc2cc(Cl)ccc12	28.9
NS(=O)(=O)c1ccc(S(=O)(=O)Nc2cccc3c(Cl)c[nH]c23)cc1	-6.04
C#Cc1cccc(Nc2ncnc3cc(OCCOC)c(OCCOC)cc23)c1	32.3
Nc1ccc(F)cc1NC(=O)c1ccc(CNC(=O)/C=C/c2cccnc2)cc1	-6.65
Nc1ccc(C(=O)NCC(=O)O)cc1	6.74
CC(C)(CCCCCCCCCCC(C)(C)CC(=O)O)CC(=O)O	-0.28
COc1ccc2[nH]c(-c3ccccc3)c(CCNC(C)=O)c2c1	9.99
CC(=O)N[C@H](Cc1ccc2ccccc2c1)C(=O)N[C@H](Cc1ccc(Cl)cc1)C(=O)N[C@H](Cc1cccnc1)C(=O)N[C@@H](CO)C(=O)N[C@@H](Cc1ccc(O)cc1)C(=O)N[C@H](CCCNC(N)=O)C(=O)N[C@@H](CC(C)C)C(=O)N[C@@H](CCCNC(=N)N)C(=O)N1CCC[C@H]1C(=O)N[C@H](C)C(N)=O (Ac-[d2Nal][dPhe(4-Cl)][d3Pal]SY[dCit]LRP[dA]-NH2)	30.9
O=C(CN1C2=NCCN2c2ccccc21)c1ccc(-c2ccccc2)cc1	11.4
O=C(O)CCC(=O)c1ccc(-c2ccccc2)cc1	58.7
COc1ccc2[nH]c(C(=O)c3ccccc3)cc2c1	109
c1ccc(CNCc2ccc(CN3CCCNCCNCCCNCC3)cc2)nc1	-1.23
COc1cc(C[C@@H]2NCCc3cc(O)c(O)cc32)cc(OC)c1OC	3.77
CCCCNc1ncc2c(-c3ccc(CN4CCN(C)CC4)cc3)cn([C@H]3CC[C@H](O)CC3)c2n1	62.3

SMILES	inhibition [%]
COc1cc(CN(CCN)C(=O)c2cccs2)ccc1OCc1ccccc1	-2.87
O=c1c(O)c(-c2ccc(O)cc2)oc2cc(O)cc(O)c12	98.8
Cc1cccc(C)c1NC(=O)c1ccc(N)cc1	7.12
COc1ccccc1OC(=O)C(C)c1ccc(CC(C)C)cc1 (stereo not given)	10.7
CC(C)(C)C(O)/C=C/c1ccc2c(c1)OCO2 (stereo not given)	15.9
CC(C)Nc1cccnc1N1CCN(C(=O)c2cc3cc(NS(C)(=O)=O)ccc3[nH]2)CC1	51.2
O=C(c1ccc(F)cc1)C1CCN(CCn2c(=S)[nH]c3ccccc3c2=O)CC1	13.2
COc1ccc2cc(C(C)C(=O)Oc3ccc(C(N)=S)cc3)ccc2c1 (stereo not given)	29
COc1ccc2[nH]c(SCc3ncc(C)c(OC)c3C)nc2c1	62.8
Cc1ccc(-n2sc(=O)n(Cc3ccc(F)cc3)c2=O)cc1	41.5
Sc1nc2ccccc2s1	52.6
O=C(NCc1ccc2c(c1)OCO2)c1c(Cl)cccc1Cl	76.1
COC(=O)Nc1ccc(-c2nc(N3CCOCC3)c3cnn(C4CCN(Cc5cccnc5)CC4)c3n2)cc1	-1.91
C=CC(=O)c1ccc2ccccc2c1	20.7
C[C@H](NC(=O)CNC(=O)c1cccc(Cl)c1)c1ccccc1	21.1
CC(C)C(C(=O)Nc1nccs1)c1ccc(Cl)cc1 (stereo not given)	10.4
O=C(O)c1c2ccccc2cc2ccccc12	22.9
Cn1cc(CCn2cnc(-c3cnn(C)c3)c2-c2ccc(C#N)cc2)cn1	15
O=C(/C=C/C=C/c1ccc2c(c1)OCO2)N1CCCCC1	115
O=C(/C=C/c1c(C(=O)O)[nH]c2cc(Cl)cc(Cl)c12)Nc1ccccc1	27.4
Cc1ccc(/C(=C\CN2CCCC2)c2cccc(/C=C/C(=O)O)n2)cc1	-6.81
Cc1nc(C)c(C)nc1C	-3.53
CCCCNc1nc(N)c2[nH]c(=O)n(Cc3ccc(OCCN(C)C)nc3)c2n1	-9.47
O=C1c2ccccc2C(=O)C1c1ccc(Br)cc1	95.5
CCOC(=O)c1ncc2[nH]c3cccc(OC(C)C)c3c2c1C	-0.9

SMILES	inhibition [%]
NC(=O)C1=CN([C@@H]2O[C@H](COP(=O)(O)OP(=O)(O)OC[C@H]3O[C@@H](n4cnc5c(N)ncnc54)[C@H](O)[C@@H]3O)[C@@H](O)[C@H]2O)C=CC1	4.98
COc1nccc(-c2c(-c3ccc(F)cc3)ncn2[C@H]2CC[C@H](O)CC2)n1	-0.9
CCn1c(-c2nonc2N)nc2cnc(Oc3cccc(NC(=O)c4ccc(OCCN5CCOCC5)cc4)c3)cc21	7.09
COc1cc(C(=S)N2CCOCC2)cc(OC)c1OC	14.8
CCCCC/N=c1/ccn(Cc2ccccc2)c2ccccc12	-3.26
CCc1cnc(N2CCC(c3nc(COc4ccc(-n5cnnn5)cc4)cs3)CC2)nc1	14.7
C[C@H](N)[C@H](O)c1cccc(O)c1	1.85
CN(C)CCOC(=O)COc1ccc(Cl)cc1	1.19
CCCCOc1ccc(C(=O)Nc2ccc(F)cc2F)cc1	69.8
COc1cc(Br)c(Nc2nc(-c3c(C)nc4ncccn34)cs2)c(Br)c1	-6.53
CN(C)CCCN1c2ccccc2Sc2ccc(C(F)(F)F)cc21	89.2
O=C1Cc2cc(CCN3CCN(c4nsc5ccccc45)CC3)c(Cl)cc2N1	11.8
C=C[C@@H]1C[C@]1(NC(=O)[C@@H]1C[C@@H]2CN1C(=O)[C@H](C(C)(C)C)NC(=O)O[C@@H]1C[C@H]1CCCCCc1nc3ccc(OC)cc3nc1O2)C(=O)NS(=O)(=O)C1CC1	0.36
CC1(C)S[C@@H]2[C@H](/N=C/N3CCCCCC3)C(=O)N2[C@H]1C(=O)O	7.48
O=C(Nc1cccc2cccnc12)c1ccc(N2C(=O)[C@@H]3[C@H](C2=O)[C@@H]2C=C[C@H]3C2)cc1	56.2
CCOc1cc(C(=O)Nc2ccc(Cl)c(-c3nc4ccccc4[nH]3)c2)cc(OCC)c1OCC	11.9
Cc1cc(=O)oc2cc(O)ccc12	35.6
CCOC(=O)c1c(C)n(C)c2ccc(O)cc12	60.5
O=c1[nH]c2cc(C(F)(F)F)c(N3CCOCC3)cc2n(CP(=O)(O)O)c1=O	1.79
O=C(O)CCN(O)C(=O)CCCCCCCCC1CC1	37.2
O=C(NC1CCNCC1)c1n[nH]cc1NC(=O)c1c(Cl)cccc1Cl	42.4
C[C@H](NC[C@H](O)CP(=O)(O)Cc1ccccc1)c1ccc(Cl)c(Cl)c1	-2.08
CCN(c1cc(C#CCN2CCOCC2)cc(C(=O)NCc2c(C)cc(C)[nH]c2=O)c1C)[C@H]1CC[C@H](N(C)CCOC)CC1	-8.25
Nc1nc(NC[C@H]2CC[C@H](CNS(=O)(=O)c3cccc4ccccc34)CC2)nc2ccccc12	9.28
CC(C)NCC(O)COc1ccc(CC(N)=O)cc1 (stereo not given)	4.66
